Data on 64 compounds can be found in PubChem BioAssay AID1117319 (Southern Research Institute, 2015).

Each structure is given as a SMILES string. In all, about 260,000 compounds went through this assay and about 1,500 (0.58%) were called active. Not shown: some 5% with an inconclusive outcome.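 The calls were made as follows: active = inhibition above a set limit at one or more doses, reproduced on every date tested; inconclusive = results disagree between test dates, or hit never tested in dose response; inactive = the rest.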 Only a sample is shown. Potency and affinity values are given separately.

For the assay, the target named is Virion infectivity factor (Human immunodeficiency virus type 1 group M subtype B (isolate BH10)) + Virion infectivity factor (Human immunodeficiency virus type 1 group M subtype B (isolate BRU/LAI)) + Virion infectivity factor (Human immunodeficiency virus type 1 group M subtype B (isolate PCV12)) + Virion infectivity factor (Human immunodeficiency virus type 1 group M subtype B (isolate HXB2)) + DNA dC->dU-editing enzyme APOBEC-3G (Homo sapiens) (UniProt P69720+P69721+P69722+P69723+Q9HC16). Briefly: HIV-1 Vif–A3G interaction blockers – biochemical, TR-FRET, GST-Vif 1-94, biotin-A3G peptide, dose response retest, primary screen (AID 1117319).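 Also: Vif residues 1-94 fused to GST binding biotinylated APOBEC3G peptide 110-148; 0% = full assay without inhibitor and 100% = GST in place of GST-Vif.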 The note with it: TR-FRET GST-Vif / biotin-A3G peptide binding; stronger effect = higher value. For orientation: TR-FRET usually uses a lanthanide donor and a delayed reading to cut background.
In the case of `Cc1cc(C(=O)N(C)Cc2c(F)cccc2Cl)c2ccccc2n1`, the inhibition is -2.57% (inactive).

For `Cc1ccc(S(=O)(=O)CCC(=O)OCc2cc(C)ccc2C)cc1`, the inhibition was 4.12% (inactive).

In the case of `Cc1cc(C(=O)CSc2ncccn2)c(C)n1Cc1ccco1`, the inhibition is -2.83% (inactive).

`CCn1c(C)cc(C(=O)CSc2nnc(-c3ccco3)o2)c1C`: the inhibition is 6.55% (inactive).

As to `COc1cccc(/C=C/C(=O)OCC(=O)Nc2cc(S(=O)(=O)N3CCOCC3)ccc2C)c1`, the inhibition was -9.36% (inactive).

For `CCN(CC(=O)NCc1cccs1)C(=O)c1ccc(S(=O)(=O)Nc2ccccc2Cl)cc1`, the inhibition is 1.56% (inactive).

With `CC(=O)Nc1cccc(NC(=O)COc2ccccc2C)c1`, the inhibition is -7.35% (inactive).

With `Cc1noc(C)c1COc1cccc(C(=O)N(C)Cc2cccs2)c1`, the inhibition is -1.46% (inactive).

For `COc1ccc2c(c1O)C(=O)c1ccccc1C2=O`, the inhibition was 23.1% (inactive).

Regarding `CC1(C)CC(=O)C(N=Nc2ccc(OC(F)F)cc2)=C(O)C1`, the inhibition was 12.4% (inactive).

For the compound `Cc1cccc(NC(=O)c2ccc(C)c(S(=O)(=O)N3CCCCC3)c2)n1`, the inhibition was 2.93% (inactive).

As to `Cc1ccccc1NC(=O)COC(=O)c1cc(=O)c2ccccc2o1`, the inhibition was -5.37% (inactive).

In the case of `NC(N)=N/N=C/c1ccc(OCc2ccccc2)cc1`, the inhibition was -2.74% (inactive).

Regarding `Oc1ccc(/C=N/N(c2ccccc2)c2ccccc2)cc1O`, the inhibition was 26.2% (inactive).

For `O=Cc1ccc(O)c(O)c1`, the inhibition is 0.2% (inactive).

For the compound `COc1ccc(/C=N/N=C/c2ccc(OC)c(O)c2)cc1O`, the inhibition was -4.01% (inactive).

Take `Oc1ccc(/C=N/N=C/c2ccc(O)cc2)cc1`: the inhibition was 4.98% (inactive).

As for `CC(=O)Nc1ccc(N=Cc2ccc(OCc3ccccc3)cc2)cc1`, the inhibition is 21.2% (inactive).

For `Cc1nc(SC(C)C(=O)c2c(N)n(C)c(=O)n(C)c2=O)c2c(C)c(C)sc2n1` (centres undefined), the inhibition was -0.67% (inactive).

Consider `CCOc1ccc(NC(=O)C(C)Sc2nnnn2C)cc1` (centres undefined), for which the inhibition is 0.56% (inactive).

`COc1cccc(NC(=O)CN(C)C(=O)CN2C(=O)NC(C)(c3ccc4ccccc4c3)C2=O)c1` (centres undefined): the inhibition was 9.34% (inactive).

For `Cc1ccc(C)c(NS(=O)(=O)c2ccc(OCC(=O)N3CCCC3)cc2)c1`, the inhibition was 1.52% (inactive).

As to `CS(=O)(=O)c1ccc(C(=O)OCC(=O)NC(=O)Cc2ccccc2)cc1`, the inhibition was -0.73% (inactive).

As for `COc1ccc(-n2c(SCC(C)=O)nc3sc(C)c(C)c3c2=O)cc1`, the inhibition is -12.1% (inactive).

`CC(C)(C)c1c(Cl)c(O)c(-c2ccccc2)c(=O)n1-c1ccccc1`: the inhibition was 11.4% (inactive).

Consider `CCN(c1ccccc1)S(=O)(=O)c1ccc2c(c1)N(C(C)=O)CCS2`, for which the inhibition was -1.04% (inactive).

As for `COc1ccccc1-c1nn(-c2ccccc2)cc1C(=O)NCC(c1ccco1)N1CCCC1` (centres undefined), the inhibition is 1.07% (inactive).

Consider `CCOC(=O)N1CCN(S(=O)(=O)c2ccc(OC)c(Cl)c2Cl)CC1`, for which the inhibition was 3.84% (inactive).

For `Fc1ccc2c(c1)c1n[nH]c(=S)nc1n2CCc1ccccc1`, the inhibition was 0.89% (inactive).

For the compound `O=C(Nc1ccc2c(c1)C(=O)c1ccccc1-2)c1ccccc1`, the inhibition was 4.11% (inactive).

As for `O=C1C=C(Nc2ccccc2)C(=O)c2ccccc21`, the inhibition was 1.37% (inactive).

As for `NC(Cc1ccc2nonc2c1)C(=O)O` (centres undefined), the inhibition is 17.1% (inactive).

Turning to `CC(C)C(=O)NN(C(=O)c1ccccc1)c1ccccc1`, the inhibition is -2.08% (inactive).

In the case of `O=C(c1ccccc1)N(Nc1ccccc1)c1ccccc1`, the inhibition is 11.5% (inactive).

Turning to `COc1ccc2cc(C#N)c(Nc3cccc(F)c3)nc2c1`, the inhibition was -0.27% (inactive).

`S=c1[nH]nc(NC2CCCCC2)s1`: the inhibition was 2.41% (inactive).

Take `CCOc1cc(C2Nc3ccccc3C(=O)N2c2ccccc2)ccc1O` (centres undefined): the inhibition is 24.7% (inactive).

Turning to `COc1cc(C2Nc3ccccc3C(=O)N2c2ccccc2OC)ccc1O` (centres undefined), the inhibition was -3.51% (inactive).

In the case of `CCCCOC(=O)c1cccc(NC(=O)CCC(=O)O)c1`, the inhibition was -3.12% (inactive).

With `NC(=O)c1ncc(C(F)(F)F)cc1Oc1cccnc1`, the inhibition was -3.05% (inactive).

For `CCN(C(=O)COC(=O)CNC(=O)c1ccc2ccccc2c1)C1CCS(=O)(=O)C1` (centres undefined), the inhibition is 11.8% (inactive).

As to `CCc1ccc(NC(=O)C2CCN(S(C)(=O)=O)CC2)cc1`, the inhibition is -4.22% (inactive).

`Cc1ccc(NC(=O)C2CC3CCC2C3)c(Br)c1` (centres undefined): the inhibition was -0.68% (inactive).

With `COc1ccc(NC(=O)C(NC(C)=O)C(=O)NCc2ccccc2OC)cc1` (centres undefined), the inhibition is 19.8% (inactive).

`COc1cc2cccc(OC)c(=O)c2c(O)c1OC`: the inhibition is 4.6% (inactive).

As for `Oc1cccc2cc3cccc(O)c3c(O)c12`, the inhibition was -5.93% (inactive).

For the compound `CCOC(=O)c1sc(NC(=O)Nc2ccc(F)cc2)nc1C`, the inhibition is 24.7% (inactive).

Regarding `Clc1ccccc1CN1CCN(c2ncccn2)CC1`, the inhibition was -5.95% (inactive).

Take `Nc1ccc(N2CCCCC2)c(Cl)c1`: the inhibition is 19.8% (inactive).

`CC1CCC2(CC1)NC(=O)N(CC(=O)NCc1ccc(Cl)cc1)C2=O` (centres undefined): the inhibition is -14% (inactive).

With `O=C(CNC(=O)c1ccc(Br)cc1)N/N=C/c1ccc[nH]1`, the inhibition was -7.5% (inactive).

For `Cc1nc2ccccc2c(-c2ccccc2)c1CC(=O)O`, the inhibition was -8.12% (inactive).

In the case of `Cc1nc2ccccc2n1CC(=O)c1ccccc1`, the inhibition was 6.29% (inactive).

`CCOC(=O)c1cnc2c(cnn2C)c1Cl`: the inhibition was 6.51% (inactive).

Take `COc1cc(OC)c(-c2oc3ccccc3c(=O)c2O)c(OC)c1`: the inhibition was 4.4% (inactive).

Regarding `COc1cc(OC)c2c(c1)OC(c1ccc(OC)c(OC)c1)C(O)C2=O` (centres undefined), the inhibition is 5.17% (inactive).

With `COc1ccc(C(=O)OCCN=C2NS(=O)(=O)c3ccccc32)cc1OC`, the inhibition was 0.81% (inactive).

In the case of `CC12CCCc3c(O)cc(=O)n(c31)-c1ccccc12` (centres undefined), the inhibition is 0.05% (inactive).

As for `CC(/C=C1\SC(=S)N(NS(=O)(=O)c2ccccc2)C1=O)=C\c1ccccc1`, the inhibition was -6.38% (inactive).

As for `COc1cc(/C=C2\SC(=S)N(NC(=O)c3ccccc3O)C2=O)ccc1O`, the inhibition is 5.15% (inactive).

For the compound `O=C1/C(=C/c2cccs2)SC(=S)N1NS(=O)(=O)c1ccccc1`, the inhibition is -2.36% (inactive).

`Cn1cccc1/C=C1\SC(=S)N(NC(=O)c2ccccc2O)C1=O`: the inhibition is 27.8% (inactive).

Consider `O=C(NN1C(=O)/C(=C/c2cccs2)SC1=S)c1ccncc1`, for which the inhibition was -1.89% (inactive).

In the case of `O=C(NN1C(=O)/C(=C/C=C/c2ccccc2)SC1=S)c1ccncc1`, the inhibition was 10.1% (inactive).

In general, inhibition refers to the change of the read-out against control, counted positive when it falls.
